Shown are actives, neighbours in structure and some others; about 2.2% of the full set was active somewhere.
FUS yeast rescue: rescues growth of FUS-expressing yeast. Potency, µM (series often up to 76.6 µM), hits mostly activators. 0.24% of 390,000 active. S. cerevisiae FUS-expressing, growth rescue, OD600, 24 h; also: nearly all actives have a fitted effect of over 55% in size
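S. cerevisiae expressing FUS from galactose induction served as the toxicity model. Growth after 24hr at 30C, read as absorbance at 600 nm, indicates suppression of toxicity; compounds dosed at several concentrations.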
aSyn yeast inh: alpha-synuclein toxicity inhibition in yeast. Yeast expressing alpha-synuclein, growth rescue, BacTiter-Glo, 24 h. 0.14% of 370,000 active. Potency, µM (top dose mostly 46.1 µM), actives largely listed as activators; also: nearly all actives have a fitted effect of over 65% in size
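Readout is rescue of growth in alpha-synuclein-expressing yeast, so inhibitors of toxicity appear as activators. Growth after 24 hr at 30 deg C in galactose medium is quantified by luminescence.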
Abeta rescue: restores growth of yeast expressing A-beta42 peptide; yeast expressing A-beta42, growth rescue, OD600, 48 h; response scale: 0% DMSO, 100% iron-clioquinol control; Potency, µM (titrated, usually from 46.1 µM), most hits filed as activators; 0.063% of 410,000 active; also: nearly all actives have a fitted effect of over 55% in size
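Growth rescue measured by 600 nm absorbance after 48 h yeast culture at 30 C with compound. Values normalized between DMSO and an equimolar ferric chloride plus clioquinol control.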
Mito fusion act: blocks mitochondrial division or promotes mitochondrial fusion; S. cerevisiae fusion-defective mutant growth rescue, CellTiterGlo 48 h; 0.23% of 320,000 active; Potency, µM (titrated, usually from 46.1 µM), usual class: activators; also: nearly all actives have a fitted effect of over 45% in size
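Growth-rescue viability read-out: after 48 h at the non-permissive 37C in glycerol/ethanol YPEG, yeast mitochondrial fusion mutants are measured by CellTiterGlo luminescence; compounds (23 nl pinned per well) restoring growth score as division inhibitors or fusion activators.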
TDP43 rescue: inhibitors of TDP-43 toxicity in yeast; 1.8% of 410,000 active; Potency, µM (series often up to 46.1 µM), most hits filed as activators; TDP-43 expressing yeast growth rescue, BacTiter-Glo, 24 h; AID 652104; also: nearly all actives have a fitted effect of over 50% in size
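Luminescence from BacTiter-Glo reports growth of TDP-43-expressing yeast after 24 hr at 30 deg C with compound. Cells were raffinose-pregrown to mid-log, then seeded in galactose medium at OD600=0.02.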
Hits are given with their value; - = inactive; ? = inconclusive; . = not tested or not shown; [ ] = remark or other dose. Calls follow the shape of the dose curve; as a rule, active = well fitted curve in the direction sought with a large enough effect; inconclusive = small, poorly fitted or top-dose-only effect, or another doubt; inactive = no such curve, though single readings can be large; an effect the other way counts as inactive or inconclusive.

SMILES	FUS yeast rescue	aSyn yeast inh	Abeta rescue	Mito fusion act	TDP43 rescue
CCOC(=O)N1CCN(c2ncc3c(n2)CC(c2ccc(Cl)cc2)CC3=O)CC1 (stereo not drawn)	-	-	-	.	12.6µM
COc1cc(/C=C(\C#N)c2nc3ccccc3n2C)cc(OC)c1OC	-	.	-	.	-
O=C(c1ccco1)N1CCN(c2ncnc3scc(-c4ccc(F)cc4)c23)CC1	-	-	-	-	17.8µM
NC(=S)N/N=C/c1ccc(-c2cc(Cl)c(Cl)cc2Cl)o1	-	-	13µM	-	-
CCC(=O)Nc1cccc(-c2cnc3ccccc3n2)c1	-	-	-	-	?
CC(=O)OCC(=O)C1CCC2C3CC=C4CC(O)CCC4(C)C3CCC12C (stereo not drawn)	-	-	-	3.2µM	-
Cc1cc(N2CCN(c3ccccc3F)CC2)n2cnnc2n1	-	.	-	.	?
COc1ccc(S(=O)(=O)N2CCOC23CCN(C(=O)c2c(F)cccc2Cl)CC3)cc1	-	-	?	-	18µM
CC(C)(C)NC(=O)CC1C[C@H](C(=O)N2CCOCC2)[C@@]2(CCC3CCCC3)c3[nH]c4ccccc4c3CCN2C1=O (stereo partly drawn)	?	-	-	.	-
O=C(Oc1ccccc1F)c1nc(SCc2ccccc2F)ncc1Cl	-	.	-	.	-
Cc1noc(C)c1COc1ccccc1C(=O)N(C)Cc1ccc(C(C)(C)C)cc1	-	-	-	-	35µM
COc1ccc([C@]23Cc4cc(OC)c(OC)cc4C(O2)c2c(cc(C)n(Cc4ccccc4)c2=O)O3)cc1	.	.	.	-[9.22 µM]	.
COc1cc2sc(-c3ccccc3OC)c(-c3ccc(O)cc3)c2cc1OC	-	-	-	.	15.8µM
Cc1ccc(-c2nc3ncccc3o2)cc1NC(=O)c1cc2ccccc2o1	-	-	-[9.22 µM]	-	-
CN(C)c1nc(F)c(F)c(S(=O)(=O)c2ccccc2)c1F	-	-	-	-	14µM
COc1ccccc1C1C(C(=O)Nc2ccccc2)=C(C)Nc2nc(-c3ccccc3)nn21 (stereo not drawn)	-	.	-	.	-
COc1ccc(CCCNC(=O)C2Cc3c(-c4ccccc4)ccnc3O2)cc1 (stereo not drawn)	-	-	-	.	32µM
